The supplement of paper PMC6555819

Tests used:
Assay in all cases: PBM binding z-score (relative to random genomic background probes); higher = stronger binding; sequences stand for … in GC…GCGATTGACAGCGTAGAATGAAGG
[1] = tested on: FXR:RXRa (NR concentration 270 nM, RXRa partner concentration 90 nM)
In short: (§1)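 Binding z-scores take random background probes as their reference. They come from custom Agilent 4×180K protein-binding microarrays incubated 1 h with ligand-free nuclear receptor dimers, with antibodies against each partner (one per run) detecting binding. Scanned fluorescence was regression-normalized.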

[2] = tested on: LXRa:RXRa (NR concentration 270 nM, RXRa partner concentration 90 nM)
In short: as §1

[3] = tested on: LXRa homodimer (NR concentration 270 nM)
In short: as §1

[4] = tested on: LXRb:RXRa (NR concentration 270 nM, RXRa partner concentration 90 nM)
In short: as §1

[5] = tested on: LXRb homodimer (NR concentration 270 nM)
In short: as §1

[6] = tested on: PPARa:RXRa (NR concentration 270 nM, RXRa partner concentration 90 nM)
In short: as §1

[7] = tested on: PPARg:RXRa (NR concentration 180 nM, RXRa partner concentration 90 nM)
In short: as §1

[8] = tested on: PPARg:RXRa 270nM:90nM, anti-RXR (NR concentration 270 nM, RXRa partner concentration 90 nM)
In short: as §1

[9] = tested on: PPARg:RXRa 30nM:10nM, anti-RXR (NR concentration 30 nM, RXRa partner concentration 10 nM)
In short: as §1

[10] = tested on: PPARg:RXRa 90nM:30nM, anti-RXR (NR concentration 90 nM, RXRa partner concentration 30 nM)
In short: as §1

[11] = tested on: PPARg:RXRa DBDmut IVT, anti-RXR (DBD mutation: RXRa K156A/R161A, NR concentration 270 nM, RXRa partner concentration 90 nM)
In short: as §1

[12] = tested on: PPARg:RXRa IVT, anti-PPARg (NR concentration 270 nM, RXRa partner concentration 90 nM)
In short: as §1

[13] = tested on: PPARg DBDmut:RXRa IVT, anti-PPARg (DBD mutation: PPARg1 K132A/R137A, NR concentration 270 nM, RXRa partner concentration 90 nM)
In short: as §1

[14] = tested on: PPARg DBDmut IVT, anti-PPARg (DBD mutation: PPARg1 K132A/R137A, NR concentration 270 nM)
In short: as §1

[15] = tested on: PPARg homodimer (NR concentration 180 nM)
In short: as §1

[16] = tested on: PXR:RXRa (NR concentration 270 nM, RXRa partner concentration 90 nM)
In short: as §1

[17] = tested on: PXR homodimer (NR concentration 270 nM)
In short: as §1

[18] = tested on: RARa:RXR (NR concentration 270 nM, RXRa partner concentration 90 nM)
In short: as §1

[19] = tested on: RARa homodimer (NR concentration 270 nM)
In short: as §1

[20] = tested on: RARb:RXRa (NR concentration 270 nM, RXRa partner concentration 90 nM)
In short: as §1

Row | Sequence | PBM binding z-score [1] | PBM binding z-score [2] | PBM binding z-score [3] | PBM binding z-score [4] | PBM binding z-score [5] | PBM binding z-score [6] | PBM binding z-score [7] | PBM binding z-score [8] | PBM binding z-score [9] | PBM binding z-score [10] | PBM binding z-score [11] | PBM binding z-score [12] | PBM binding z-score [13] | PBM binding z-score [14] | PBM binding z-score [15] | PBM binding z-score [16] | PBM binding z-score [17] | PBM binding z-score [18] | PBM binding z-score [19] | PBM binding z-score [20]
1 | CCTGATAGGTCATGGTCAGCTAATCTACAGTATG | 5.33 | 4.19 | 0.689 | 3.39 | 0.182 | 4.96 | 3.65 | 3.99 | 1.25 | 2.81 | 3.61 | 2.99 | 1.15 | 0.715 | 2.24 | 2.79 | 0.473 | 4.02 | 1.43 | 4.18
2 | TCTATCAGTTGATTAGGGCAACCGAAACAGCGGA | -0.144 | 0.15 | -0.239 | 0.101 | 0.266 | 0.978 | 0.346 | 1.61 | 3.34 | 2.54 | 1.54 | 1.42 | 0.737 | 0.547 | -0.273 | 0.154 | -0.238 | 0.11 | -0.12 | 0.747
3 | CCTTACGGGTCAAGGTTACAGCACGGGTGGTACG | 5.94 | 3.96 | 0.209 | 2.99 | -0.186 | 5.24 | 5.13 | 5.27 | 2.14 | 3.87 | 2.05 | 3.96 | 0.601 | -0.0526 | 1.7 | 3.4 | -0.0469 | 4.47 | 0.176 | 4.45
4 | ATCTCTAGGTAACCAAGTTCTGTGAATGCCGAAC | 0.602 | 0.255 | 0.186 | 0.427 | 0.457 | 0.701 | 0.399 | 0.795 | 0.343 | 0.427 | 3.07 | 2.82 | 0.454 | 0.664 | 0.688 | 0.262 | 0.109 | 0.329 | 0.574 | 0.423
5 | TCTGCTAGGTCAGTTGGCCAGCTAACGAGCTGCC | 0.857 | 0.327 | -0.78 | -0.127 | -0.163 | 1.2 | -0.0379 | 1.3 | 0.758 | 1.1 | 2.81 | 2.82 | 0.783 | 0.614 | -0.509 | -0.116 | -0.845 | 0.0154 | -1.78 | 3.44
6 | ACTACAGGGTCACTAGGCCAGAGTAGGTACGAAT | 6.17 | 3.51 | -0.237 | 3.18 | 0.0917 | 5.65 | 7.54 | 5.96 | 2.62 | 5.05 | 3.3 | 5.46 | 1.45 | 0.752 | 2.24 | 2.67 | 0.0574 | 3.53 | 0.377 | 4.19
7 | ACTCGGAGGACAATGGTCAGAGCTACGCCAGTGA | -0.187 | -0.512 | -0.435 | -0.708 | -0.881 | -0.704 | 0.723 | 0.466 | -0.281 | -0.00366 | -0.21 | -0.421 | -1.67 | -0.609 | -0.576 | -0.593 | -0.561 | -0.488 | -0.119 | 1.23
8 | AATACAGGGTCATCGTAGGCCAGAGTTCGCACAG | 7.34 | 6.57 | 3.73 | 4.63 | 1.44 | 5.93 | 7.18 | 6.46 | 2.9 | 5.18 | 2.96 | 4.45 | 1.89 | 1.85 | 3.53 | 5.76 | 2.02 | 5.59 | 0.95 | 4.33
9 | CCGACTGGGGCATAAGGTTACCATAAGCCAGCCC | 0.197 | 1.68 | -0.354 | 0.645 | -1.33 | 1.75 | 2.29 | 3.15 | 0.853 | 2.5 | 2.93 | 3.01 | -0.979 | -1.34 | 0.447 | 0.164 | -0.32 | 1.11 | -0.464 | 1.66
10 | CGTCCAAGGTCAGCAGGTCAGTGCAAGCGACGTG | 5.87 | 3.79 | 0.73 | 2.8 | -0.131 | 4.86 | 4.09 | 4.53 | 1.16 | 2.98 | 3.15 | 3.71 | -0.109 | -0.869 | 3.88 | 3.68 | 0.651 | 4.87 | 0.357 | 5.27
11 | CCTACTGCGCCAAAGGTCATTGATTCCAATGCTC | 5.29 | 5.64 | 5.34 | 5.07 | 1.91 | 5.47 | 6.88 | 7.67 | 6.56 | 7.79 | 1.68 | 3.77 | 5.21 | 1.61 | 3.34 | 5.66 | 2.58 | 5.78 | 2.4 | 4.61
12 | TCTGCTAGGCCAGTTGGTCAGCTAACGAGCTGCC | -3.09 | -0.955 | -1.26 | -1.27 | -0.666 | -0.606 | -1.07 | 0.229 | 0.768 | 0.446 | 0.789 | 0.538 | -0.123 | -0.684 | -2.67 | -0.743 | -1.82 | -0.933 | -1.48 | 0.442
13 | AGAATGAGGTTAGACGTAGATCAGGGAAGAAAGT | 0.755 | 0.774 | 0.0351 | 0.67 | -0.107 | 2.02 | 0.989 | 1.22 | 0.406 | 0.527 | 3.27 | 1.52 | 0.96 | 1.16 | 0.901 | 0.631 | 0.578 | 1.17 | 0.74 | 1.21
